In the library only some 3.6% were active in any assay of this set; here they are far more common.
NRP1-CendR mod: modulators of CendR peptide binding to human neuropilin-1; hit rate 0.85% among 360,000; inhibition, % at 25 µM; O14786; FAM-RPARPAR peptide binding to NRP-1, fluorescence polarization;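 active = inhibition or corrected inhibition above about 18%, plus a signal ratio from 0.5 to 1.5, limit read from the data, passing the limit was not always enough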
CRFBP-R2 block: antagonists of CRF-binding protein/CRF-R2 receptor complex. hit rate 0.59% among 350,000. HEK293 CRF-R2/CRF-BP, CRF-induced calcium fluorescence. inhibition, % at 11.8 µM;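 active = inhibition of the ligand-induced calcium signal above about 50% at the single tested concentration, limit read from the data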
NadD block: inhibitors of Staphylococcus aureus NadD; AID 602399; inhibition, % at 20 µM; hit rate 0.78% among 360,000; purified NadD enzyme, colorimetric absorbance read-out; in the data active = inhibition above about 26%
FAS TE block: blocks the thioesterase domain of human fatty acid synthase; recombinant FAS-TE, OMFH fluorogenic substrate, fluorescence endpoint; inhibition, % at 15 µM; hit rate 0.67% among 360,000;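 active = compounds whose normalised, plate-corrected inhibition of enzyme fluorescence in the single-dose primary screen is 50% or more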
Myeloid diff 2: compounds promoting myeloid differentiation; ER-HoxA9 myeloid progenitors, lysozyme-GFP differentiation, flow cytometry; hit rate 1% among 360,000; calls only at 10 µM;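 active = normalized GFP-positive differentiation at or above the plate's own cutoff, the solvent-only control mean plus 3 SD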;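 also: cells exposed to compound for four days before flow analysis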
NadD inh conf: NadD (S. aureus) inhibition, single concentration confirmation; shares compounds with NadD block; purified S. aureus NadD, colorimetric enzyme assay; inhibition, % at 20 µM; hit rate 13% among 2,000; AID 624309; in the data active = inhibition mostly above about 42%, no sharp cut-off; inactive = mostly below about 42%
Large screens that a line does not name were inactive (follow-up assays come after a bar, where shown).

O=C(Nc1ccc(F)c(Cl)c1)c1cc(C2CCCCN2C(=O)CCc2ccccc2)on1 (stereo not given)	none (no result: CRFBP-R2 block)
Cc1c(Cl)ccc2c(C(=O)Nc3cc(C(C)(C)C)on3)cc(-c3ccccn3)nc12	NadD block 34 | NadD inh conf inactive
NNC(=O)c1oc2nc(-c3cccs3)cc(-c3ccco3)c2c1N	NadD block 36, Myeloid diff 2 active (no result: CRFBP-R2 block) | NadD inh conf inactive
O=C(c1ccc2snnc2c1)N1CCCCC1	NadD block 52 | NadD inh conf inactive
CCCCNc1nc(=S)n(-c2ccccc2)c(C)c1C(C)=O	none
CCc1ccccc1NC(=O)N1CCc2ccccc21	none
CCn1c(=O)c(C(=O)Nc2cccnc2)c(O)c2ccccc21	none
CC(C)n1c(=S)[nH]c2scc(-c3cccs3)c2c1=O	NadD block 29.6 | NadD inh conf 67.2
COc1cc(NS(=O)(=O)c2ccc(NC(=S)NC(=O)COc3ccccc3OC)cc2)nc(OC)n1	none
N#Cc1cccc(NC(=O)CSc2ccccc2)c1	none
COc1ccc(N2CCN(C(=O)CSc3ccc(C)cc3)CC2)cc1	none
O=S(=O)(c1ccc2c(c1)OCCO2)C1CCC(S(=O)(=O)c2c(F)cccc2F)CC1 (stereo not given)	none
Cc1cccc(N2CC(C(=O)Nc3nnc(SCCC4OCCO4)s3)CC2=O)c1 (stereo not given)	NadD block 41.5 | NadD inh conf inactive
CCOc1ccc(/C=C/C2=Cc3c(sc(NC(=O)CSc4n[nH]c(N)n4)c3C#N)C(C)(C)C2)cc1	NadD block 58.0 | NadD inh conf inactive
Cc1ccc(Cc2cnc(NC(=O)/C(C#N)=C/c3ccc(-c4ccccc4[N+](=O)[O-])o3)s2)cc1	NadD block 29.1 | NadD inh conf inactive
C=C1C[C@H](O)[C@@H]2[C@H](OC(=O)[C@H]2C)[C@H]2[C@H](C)[C@@H](O)C[C@@H]12	none
Cc1sc(NC(=O)c2sc3nc4c(C)cccc4cc3c2N)c(C#N)c1C	NadD block 62, Myeloid diff 2 active | NadD inh conf inactive
COCCNc1ccc(S(=O)(=O)N2CCCC2)cn1	none
Cc1c(-c2ccnc3cc(C(=O)O)nn23)cnn1C	none
Cn1cc(/C=C(\C#N)C(=O)Nc2ncc(Cc3ccc(Cl)cc3)s2)c2ccccc21	NadD block 30.6 | NadD inh conf inactive
COC(=O)C1=CN(c2ccccc2OC)C(N)=C(C#N)C1c1cccc([N+](=O)[O-])c1 (stereo not given)	Myeloid diff 2 inconclusive (no result: CRFBP-R2 block, NadD block, FAS TE block)
O=S(=O)(NC1=NCCC1)c1cccc(NS(=O)(=O)c2ccc(OC(F)(F)F)cc2)c1	none
O=C(CN1C(=O)NC2(CCCCC2)C1=O)Nc1cc(C(F)(F)F)ccc1N1CCCC1	none
CCOC(=O)Nc1ccc2c(CN3CCN(S(=O)(=O)c4ccc(C(C)C)cc4)CC3)cc(=O)oc2c1	NadD block 49.8 | NadD inh conf inactive
COc1ccc(NC(C)=O)cc1CNC(=O)COc1ccccc1C(=O)Nc1cccc(C)c1C	none
O=C(NCCCCc1ccccc1)c1ccccc1	none
O=C(OCc1cn([C@H]2CN(CC3CCCCC3)[C@@H](c3ccccc3)C[C@@H]2O)nn1)c1ccccc1	none
O=C(COc1ccc(/C=N/NC(=O)c2ccncc2)cc1)Nc1ccc([N+](=O)[O-])cc1	none
COc1ccc(/C=C(\C#N)C(=O)OCC(=O)Nc2ccc(-c3nc4ccc(C)cc4s3)cc2)cc1	NadD block 29 | NadD inh conf inactive
COc1cccc(=O)c2c(C)n(CC(=O)c3ccccc3)c(C)c12	NadD block 44.7 | NadD inh conf inactive
CCOc1cc(/C=C(/C#N)c2nc3ccccc3[nH]2)ccc1Oc1ccc([N+](=O)[O-])cn1	NadD block 54 | NadD inh conf inactive
COc1ccccc1NC(=O)C(=O)NNC(=O)COc1ccc2ccccc2c1	NadD block 34 (no result: CRFBP-R2 block) | NadD inh conf inactive
Cc1cc(C)cc(-n2c3nc4ccccc4nc3c3c(=O)n(Cc4ccco4)cnc32)c1	NadD block 33 | NadD inh conf inactive
O=C(NNS(=O)(=O)c1ccc2ccccc2c1)c1cc(-c2ccccn2)nc2ccccc12	NadD block 45.4 | NadD inh conf 49.2
Cc1ccsc1/C=C/C1=Cc2c(sc(NC(=O)CSc3n[nH]c(N)n3)c2C#N)C(C)(C)C1	NadD block 64.5 | NadD inh conf inactive
COC(=O)c1ccc(C)c(NC(=O)CCSc2ccc(Cl)cc2)c1	none
O=C1NC(=O)C2(CCCCC2)N1	none
O=C(CSc1nnc(Cc2csc(Nc3cccc(Cl)c3)n2)o1)N1CCc2ccccc21	NadD block 56.8 (no result: Myeloid diff 2) | NadD inh conf inactive
COc1ccc(/C=N/NC(=O)c2ccn[nH]2)cc1COc1ccc([N+](=O)[O-])c(C)c1	NadD block 30.9 | NadD inh conf inactive
C#CCCc1cocc1/C=[N+](\[O-])c1ccc(C(=O)OCC)cc1	NadD block 42.0 | NadD inh conf inactive
Nc1ccc2nc(CCCCCCc3nc4ccc(N)cc4[nH]3)[nH]c2c1	NadD block 50 | NadD inh conf inactive
COc1cc(C#Cc2c(-c3cncn3C)n(C)c3ccc(-c4ccc(OC)c(OC)c4)cc23)cc(OC)c1	NadD block 37.5 | NadD inh conf inactive
O=C(CN1C(=O)NC2(CCCCC2)C1=O)NCc1cccs1	none
Cc1ccc2nc(SCC(=O)c3cc(C)n(C)c3C)[nH]c2c1	none
N#CC1=C(S)N=C(N)C(c2nc(-c3ccccc3)cs2)C12CCCCC2 (stereo not given)	NadD block 52.0 | NadD inh conf 75.2
CCc1cc2c(=O)nc3n(c2s1)Cc1ccccc1/C3=C(/O)c1ccc(F)cc1	NadD block 36 (no result: CRFBP-R2 block) | NadD inh conf inactive
O=C(Cn1c2ccccc2c(=O)c2ccccc21)N/N=C/c1cc([N+](=O)[O-])ccc1N1CCCCC1	NadD block 47 | NadD inh conf inactive
O=C(Nc1ccc2nc3n(c(=O)c2c1)CCCC3)c1cncc(Br)c1	none
O=C(NCc1cccnc1)c1cccc(S(=O)(=O)Nc2cccc(Cl)c2)c1	none
O=C1OC(c2cccs2)=N/C1=C\c1ccc(-c2ccccc2Cl)o1	NadD block 39 | NadD inh conf inactive
COc1ccccc1S(=O)(=O)N(C)C[C@H]1OCc2cnnn2CCCC(=O)N([C@H](C)CO)C[C@H]1C	none
O=C(N/N=C/c1ccccn1)c1cc(-c2ccc(Cl)cc2)nc2ccccc12	NadD block 31.0 | NadD inh conf inactive
COc1ccc(-c2ccc3c(c2)S(=O)(=O)c2cccc(C(=O)NCc4ccccc4Cl)c2C3=O)cc1OC	none
O=c1c2ccccc2sn1-c1ccc(S(=O)(=O)N2CCCCC2)cc1	NadD block 31 | NadD inh conf inactive
COC(=O)C1=C(C)N=C2SC(C)C(=O)N2C1/C=C/c1ccccc1OC (stereo not given)	NadD block 28.6 | NadD inh conf inactive
